# Results: PubChem BioAssay AID1508601 (ICCB-Longwood Screening Facility, Harvard Medical School, 2020)
# Screen size: about 5,700 compounds; about 85 (1%) were called active. Cut-off read from the data, not from the text of the source: active = p53-positive nuclei above about 36% (passing the limit was not always enough); inactive = the rest. This excerpt belongs to a sample that is enriched for actives. Peptide text beside a SMILES is read from it.
# Experiments:
# [1] = p53 stabilisation in HPV-positive human cells, imaging, p53-positive nuclei imaging, 24 h, 48 h (AID 1508601); conditions: 24/48 h
# [2] = molecular target: Cellular tumor antigen p53 (Homo sapiens) (UniProt P04637); test: as above; conditions: 24/48 h, stronger effect = higher value
# [3] = measured here: cell number at 24 h, Library stock concentration: 3.33 mM
# [4] = measured here: cell number at 48 h, Library stock concentration: 3.33 mM
# [5] = Library stock concentration: 3.33 mM
# [6] = measured here: p53 positive nuclei at 24 h, Library stock concentration: 3.33 mM
# [7] = measured here: cell number at 24 h, concentration not given here
# [8] = measured here: cell number at 48 h, concentration not given here
# [9] = measured here: p53 positive nuclei at 24 h, concentration not given here
# [10] = measured here: cell number at 24 h, Library stock concentration: 80 uM
# [11] = measured here: cell number at 24 h, Library stock concentration: 400 uM
# [12] = measured here: cell number at 24 h, Library stock concentration: 2 mM
# [13] = measured here: cell number at 24 h, Library stock concentration: 10 mM
# [14] = measured here: cell number at 48 h, Library stock concentration: 80 uM
# [15] = measured here: cell number at 48 h, Library stock concentration: 400 uM
# [16] = measured here: cell number at 48 h, Library stock concentration: 2 mM
# [17] = measured here: cell number at 48 h, Library stock concentration: 10 mM
# [18] = Library stock concentration: 80 uM
# [19] = Library stock concentration: 400 uM
# [20] = Library stock concentration: 2 mM
# [21] = Library stock concentration: 10 mM
# [22] = measured here: p53 positive nuclei at 24 h, Library stock concentration: 80 uM
# [23] = measured here: p53 positive nuclei at 24 h, Library stock concentration: 400 uM
# [24] = measured here: p53 positive nuclei at 24 h, Library stock concentration: 2 mM
# [25] = measured here: p53 positive nuclei at 24 h, Library stock concentration: 10 mM
# Sequence of Cellular tumor antigen p53 (Homo sapiens) (P04637 whole entry, looked up): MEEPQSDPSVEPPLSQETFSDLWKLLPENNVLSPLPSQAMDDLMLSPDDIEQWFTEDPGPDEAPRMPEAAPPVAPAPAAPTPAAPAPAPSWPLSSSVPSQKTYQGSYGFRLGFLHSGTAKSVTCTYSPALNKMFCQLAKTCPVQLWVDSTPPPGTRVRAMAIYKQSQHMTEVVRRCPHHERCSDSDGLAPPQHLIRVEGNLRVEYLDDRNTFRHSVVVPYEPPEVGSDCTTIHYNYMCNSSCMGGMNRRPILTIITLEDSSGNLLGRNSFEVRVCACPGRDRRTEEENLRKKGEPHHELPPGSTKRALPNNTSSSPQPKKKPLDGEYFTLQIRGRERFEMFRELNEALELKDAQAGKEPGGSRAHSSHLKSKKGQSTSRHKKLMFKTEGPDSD
smiles,measurement,setting,value
CNC(=O)C(c1ccccc1)N1CCc2cc(OC)c(OC)cc2C1CCc1ccc(C(F)(F)F)cc1 (stereo not drawn),"nuclei count, normalised",[1]; [3],107%
same,"nuclei count, normalised",[1]; [4],104%
same,"p53-positive nuclei, normalised",[2]; [5],-0.362% (inactive)
same,"p53-positive nuclei, normalised",[2]; [6],-0.539%
Cc1occc1C(=O)Nc1ccccc1C(=O)N(C)Cc1ccccn1,"nuclei count, normalised",[1]; [7],96.8%
same,"nuclei count, normalised",[1]; [8],105%
same,"p53-positive nuclei, normalised",[2]; concentration not given here,0.23% (inactive)
same,"p53-positive nuclei, normalised",[2]; [9],0.178%
O=C(c1ccccc1-c1nn[nH]n1)N1CCc2[nH]cnc2C1c1ccccn1 (stereo not drawn),"nuclei count, normalised",[1]; [7],101%
same,"nuclei count, normalised",[1]; [8],107%
same,"p53-positive nuclei, normalised",[2]; concentration not given here,-0.169% (inactive)
same,"p53-positive nuclei, normalised",[2]; [9],-0.0711%
O=C(OC[C@@H]1O[C@H]1c1ccccc1)Oc1ccc([N+](=O)[O-])cc1,"nuclei count, normalised",[1]; [7],101%
same,"nuclei count, normalised",[1]; [8],105%
same,"p53-positive nuclei, normalised",[2]; concentration not given here,-0.0534% (inactive)
same,"p53-positive nuclei, normalised",[2]; [9],-0.0466%
CC(C)CC(CC(=O)NO)C(=O)NC(Cc1ccc2ccccc2c1)C(=O)NC(C)C(=O)NCCN (stereo not drawn),"nuclei count, normalised",[1]; [3],109%
same,"nuclei count, normalised",[1]; [4],104%
same,"p53-positive nuclei, normalised",[2]; [5],0.0444% (inactive)
same,"p53-positive nuclei, normalised",[2]; [6],-0.208%
CSCCC(NC=O)C(=O)NC(CC(C)C)C(=O)NC(Cc1ccccc1)C(=O)O (stereo not drawn),"nuclei count, normalised",[1]; [10],96%
same,"nuclei count, normalised",[1]; [11],92.8%
same,"nuclei count, normalised",[1]; [12],99%
same,"nuclei count, normalised",[1]; [13],101%
same,"nuclei count, normalised",[1]; [14],97.1%
same,"nuclei count, normalised",[1]; [15],91.9%
same,"nuclei count, normalised",[1]; [16],96.7%
same,"nuclei count, normalised",[1]; [17],99.8%
same,"p53-positive nuclei, normalised",[2]; [18],-0.172% (inactive)
same,"p53-positive nuclei, normalised",[2]; [19],-0.159% (inactive)
same,"p53-positive nuclei, normalised",[2]; [20],-0.166% (inactive)
same,"p53-positive nuclei, normalised",[2]; [21],-0.212% (inactive)
same,"p53-positive nuclei, normalised",[2]; [22],-0.106%
same,"p53-positive nuclei, normalised",[2]; [23],-0.0972%
same,"p53-positive nuclei, normalised",[2]; [24],-0.166%
same,"p53-positive nuclei, normalised",[2]; [25],-0.105%
COCC(NC(=O)c1cnc(C)s1)C(=O)NC(COC)C(=O)NC(Cc1ccccc1)C(=O)C1(C)CO1 (stereo not drawn),"nuclei count, normalised",[1]; [3],50.4%
same,"nuclei count, normalised",[1]; [4],40.7%
same,"p53-positive nuclei, normalised",[2]; [5],96.5% (active)
same,"p53-positive nuclei, normalised",[2]; [6],116%
COC(=O)[C@H](Cc1ccccc1)NC(=O)[C@@H](N)CC(=O)O (H-Asp-Phe-OMe),"nuclei count, normalised",[1]; [7],91.1%
same,"nuclei count, normalised",[1]; [8],92%
same,"p53-positive nuclei, normalised",[2]; concentration not given here,-0.024% (inactive)
same,"p53-positive nuclei, normalised",[2]; [9],-0.251%
CC(C)c1nc(CN(C)C(=O)NC(CCN2CCOCC2)C(=O)NC(CCC(Cc2ccccc2)NC(=O)OCc2cncs2)Cc2ccccc2)cs1 (stereo not drawn),"nuclei count, normalised",[1]; [3],98.1%
same,"nuclei count, normalised",[1]; [4],96.3%
same,"p53-positive nuclei, normalised",[2]; [5],4.22% (inactive)
same,"p53-positive nuclei, normalised",[2]; [6],4.44%
COc1ccc(CC(NC(=O)C(C)NC(=O)CN2CCOCC2)C(=O)NC(Cc2ccccc2)C(=O)[C@@]2(C)CO2)cc1 (stereo partly drawn),"nuclei count, normalised","[1]; measured here: cell number at 24 h, Library stock concentration: 46 uM",107%
same,"nuclei count, normalised","[1]; measured here: cell number at 24 h, Library stock concentration: 278 uM",109%
same,"nuclei count, normalised","[1]; measured here: cell number at 24 h, Library stock concentration: 1.67 mM",57.1%
same,"nuclei count, normalised",[1]; [13],52.6%
same,"nuclei count, normalised","[1]; measured here: cell number at 48 h, Library stock concentration: 46 uM",113%
same,"nuclei count, normalised","[1]; measured here: cell number at 48 h, Library stock concentration: 278 uM",113%
same,"nuclei count, normalised","[1]; measured here: cell number at 48 h, Library stock concentration: 1.67 mM",43.8%
same,"nuclei count, normalised",[1]; [17],39.6%
same,"p53-positive nuclei, normalised",[2]; Library stock concentration: 46 uM,-0.326% (inactive)
same,"p53-positive nuclei, normalised",[2]; Library stock concentration: 278 uM,0.734% (inactive)
same,"p53-positive nuclei, normalised",[2]; Library stock concentration: 1.67 mM,103% (active)
same,"p53-positive nuclei, normalised",[2]; [21],102% (active)
same,"p53-positive nuclei, normalised","[2]; measured here: p53 positive nuclei at 24 h, Library stock concentration: 46 uM",-0.151%
same,"p53-positive nuclei, normalised","[2]; measured here: p53 positive nuclei at 24 h, Library stock concentration: 278 uM",0.483%
same,"p53-positive nuclei, normalised","[2]; measured here: p53 positive nuclei at 24 h, Library stock concentration: 1.67 mM",146%
same,"p53-positive nuclei, normalised",[2]; [25],144%
COc1ccc(CC(NC(=O)C(C)NC(=O)CN2CCOCC2)C(=O)NC(Cc2ccccc2)C(=O)[C@]2(C)CO2)cc1 (stereo partly drawn),"nuclei count, normalised",[1]; [3],46%
same,"nuclei count, normalised",[1]; [4],38.7%
same,"p53-positive nuclei, normalised",[2]; [5],106% (active)
same,"p53-positive nuclei, normalised",[2]; [6],126%
O=C(Cc1ccc(-c2ccc(OCCN3CCOCC3)cc2)cn1)NCc1ccccc1,"nuclei count, normalised",[1]; [10],42.9%
same,"nuclei count, normalised",[1]; [11],41.4%
same,"nuclei count, normalised",[1]; [12],40%
same,"nuclei count, normalised",[1]; [3],41.1%
same,"nuclei count, normalised",[1]; [13],39.3%
same,"nuclei count, normalised",[1]; [14],27.3%
same,"nuclei count, normalised",[1]; [15],26.6%
same,"nuclei count, normalised",[1]; [16],28.3%
same,"nuclei count, normalised",[1]; [4],30.8%
same,"nuclei count, normalised",[1]; [17],26.9%
same,"p53-positive nuclei, normalised",[2]; [18],3.36% (inactive)
same,"p53-positive nuclei, normalised",[2]; [19],4.39% (inactive)
same,"p53-positive nuclei, normalised",[2]; [20],2.81% (inactive)
same,"p53-positive nuclei, normalised",[2]; [5],2.58% (inactive)
same,"p53-positive nuclei, normalised",[2]; [21],4.55% (inactive)
same,"p53-positive nuclei, normalised",[2]; [22],-0.0362%
same,"p53-positive nuclei, normalised",[2]; [23],1.51%
same,"p53-positive nuclei, normalised",[2]; [24],1.32%
same,"p53-positive nuclei, normalised",[2]; [6],0.97%
same,"p53-positive nuclei, normalised",[2]; [25],1.31%
